Experimental findings from PubChem BioAssay (Tox21) are described below.

A short description of assay [1]: qHTS assay to identify small molecule antagonists of the estrogen related receptor (ERR) signaling pathway from Tox21 library - cell viability counter screen (AID 1224834). Note: nearly all actives have a fitted effect of over 30% in size. Note: potency is the fitted concentration of half-maximal effect. The method, boiled down: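 ERR cells, 2,000/well; 6 h settle at 37 C/5% CO2; pin-tool compound transfer in DMSO; 17.5 h at 37 C; CellTiter-Fluor, 30 min; fluorescence intensity.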
For orientation: In qHTS, concentration-response curves come from the screen itself.

Assay [2] addresses Luciferin 4-monooxygenase (Photinus pyralis) (UniProt P08659). The assay is described as follows: qHTS assay to identify small molecule inhibitors of firefly luciferase (AID 1224835). Note: nearly all actives have a fitted effect of over 25% in size. Note: potency is the fitted concentration of half-maximal effect. The essentials:
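Biochemical qHTS: compounds run as interplate titrations against purified firefly enzyme, with D-luciferin and ATP each at its KM concentration. Light output recorded by CCD imaging.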

Assay [3] is described as follows: qHTS assay to identify small molecule agonists of the constitutive androstane receptor (CAR) signaling pathway - cell viability counter screen (AID 1224836). Note: nearly all actives have a fitted effect of over 45% in size. Note: potency is the fitted concentration of half-maximal effect. The essentials: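 HepG2-CYP2B6-hCAR, 2500 cells/well, 4 h pre-incubation; cpd 15 conc + PK11195 0.75 uM final; 23 h, 37 C/5% CO2; CellTiter-Fluor, fluorescence.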
Assay [4] is described as follows: qHTS assay to identify small molecule antagonists of the constitutive androstane receptor (CAR) signaling pathway - cell viability counter screen (AID 1224837). Note: series mostly up to about 92 µM; nearly all actives have a fitted effect of over 45% in size. The method, boiled down: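 Viability was measured with CellTiter-Fluor in a HepG2 line carrying stably transfected hCAR and a CYP2B6-2.2kb construct. Cells were exposed for 23 hr at 37 C to 15 compound concentrations with 50 nM CITCO as agonist.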

For assay [5], the target named is Nuclear receptor subfamily 1 group I member 3 (Homo sapiens) (UniProt Q14994). Briefly: qHTS assay to identify small molecule antagonists of the constitutive androstane receptor (CAR) signaling pathway (AID 1224838).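 Note: HepG2 cells stably expressing hCAR with CYP2B6 luciferase reporter stimulated by CITCO; nearly all actives have a fitted effect of over 40% in size.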 The method, boiled down:
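Antagonist mode used CITCO at a final 50 nM to activate CAR in human hepatoma HepG2 cells carrying stable hCAR and a 2.2 kb CYP2B6 promoter-luciferase construct. Compounds were tested at 15 concentrations over 24 h, with luminescence as the end point.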

For assay [6] the target is unchanged. Briefly: qHTS assay to identify small molecule agonists of the constitutive androstane receptor (CAR) signaling pathway (AID 1224839). Note: nearly all actives have a fitted effect of over 15% in size. Note: potency is the fitted concentration of half-maximal effect. The method, boiled down:
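HepG2-CYP2B6-hCAR cells, 2500/well, 4 h pre-incubation; compounds 15 conc.; PK11195 0.75 uM final; 24 h, 37 C/5% CO2; ONE-Glo luciferase read.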

Assay [7] is described as follows: qHTS assay to identify small molecule antagonists of the estrogen related receptor signaling pathway with the pleiotropic PPARgamma coactivator (PGC) from Tox21 10K library - cell viability counter screen (AID 1224840; active = well fitted cell-killing curve with a large enough effect in the repeat runs, not every such curve was filed as active; note: nearly all actives have a fitted effect of over 40% in size; note: potency is the fitted concentration of half-maximal effect). The method, boiled down: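 Multiplexed viability counter screen in the PGC/ERR cell line: cells treated with DMSO-dissolved compounds for 17.5 hours at 37 C, then viability measured as CellTiter-Fluor fluorescence.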

Assay [8] has as its target Thyrotropin receptor (Homo sapiens) (UniProt P16473). The assay is described as follows: qHTS assay to identify small molecule agonists of the thyroid stimulating hormone receptor (TSHR) signaling pathway (AID 1224843; calls by dose curve; note: nearly all actives have a fitted effect of over 45% in size; note: potency is the fitted concentration of half-maximal effect). The essentials:
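Agonist-mode screen: TSHR HEK293 cells received test chemicals for half an hour at room temperature, then HTRF cAMP detection reagents for one hour prior to fluorescence measurement. Each chemical ran as a 15-concentration series, triplicated.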

Assay [9] is described as follows: qHTS assay to identify small molecule antagonists of the estrogen related receptor signaling pathway with the pleiotropic PPARgamma coactivator (PGC) from Tox21 10K library (AID 1224841; call rule not given here; note: actives are mostly falling curves and most rising ones were filed inactive; nearly all actives have a fitted effect of over 50% in size; note: potency is the fitted concentration of half-maximal effect). The method, boiled down: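 Steps: plate 2,000 PGC/ERR cells per well; incubate 6 h at 37 C with 5% CO2; transfer compounds from DMSO stocks by pin tool; incubate 18 h at 37 C; add One-Glo; measure luminescence 30 min later.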

Assay [10] in a line: qHTS assay to identify small molecule agonists of the estrogen related receptor signaling pathway with the pleiotropic PPARgamma coactivator (PGC) from Tox21 10K library (AID 1224842). Note: nearly all actives have a fitted effect of over 15% in size. The essentials: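 PGC/ERR reporter cell line, 2,000 cells per well, incubated 6 h at 37 C before 23 nL compound in DMSO was added. After 18 h at 37 C, One-Glo luminescence read following 30 min at room temperature.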

Where “and” joins values, the source holds several entries; their conditions need not be identical. Equal values may be shown once. Inconclusive results are not listed. A structure can be active in one record and inactive in another. Calls of active or inactive are those of the source. Unless noted, calls come from the whole dose curve; as a rule, active = well fitted curve in the direction sought with a large enough effect in the repeat runs; inconclusive = weak or mixed curves; inactive = no such curve, though single readings can be large; an effect the other way counts as inactive or inconclusive.

Sequence of Thyrotropin receptor (Homo sapiens) (P16473 whole entry, looked up): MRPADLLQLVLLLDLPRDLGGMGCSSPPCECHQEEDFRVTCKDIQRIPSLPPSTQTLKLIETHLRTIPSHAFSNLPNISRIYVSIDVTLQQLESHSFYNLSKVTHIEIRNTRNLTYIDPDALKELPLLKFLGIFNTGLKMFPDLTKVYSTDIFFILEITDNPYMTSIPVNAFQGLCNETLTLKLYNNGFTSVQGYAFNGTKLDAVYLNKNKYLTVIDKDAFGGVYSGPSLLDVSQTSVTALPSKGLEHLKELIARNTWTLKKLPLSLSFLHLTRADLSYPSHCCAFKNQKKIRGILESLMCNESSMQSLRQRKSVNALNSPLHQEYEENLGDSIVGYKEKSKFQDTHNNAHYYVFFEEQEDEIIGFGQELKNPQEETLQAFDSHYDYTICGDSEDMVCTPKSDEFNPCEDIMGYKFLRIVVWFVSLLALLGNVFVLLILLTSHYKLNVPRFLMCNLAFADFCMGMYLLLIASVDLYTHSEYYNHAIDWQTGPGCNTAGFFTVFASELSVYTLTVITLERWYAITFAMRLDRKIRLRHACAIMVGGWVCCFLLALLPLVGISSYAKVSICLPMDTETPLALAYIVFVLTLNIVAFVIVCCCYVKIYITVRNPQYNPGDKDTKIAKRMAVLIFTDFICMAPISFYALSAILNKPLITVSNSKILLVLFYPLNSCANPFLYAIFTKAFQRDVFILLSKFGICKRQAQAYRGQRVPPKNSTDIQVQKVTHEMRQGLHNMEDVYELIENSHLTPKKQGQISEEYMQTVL
Sequence of Nuclear receptor subfamily 1 group I member 3 (Homo sapiens) (Q14994 whole entry, looked up): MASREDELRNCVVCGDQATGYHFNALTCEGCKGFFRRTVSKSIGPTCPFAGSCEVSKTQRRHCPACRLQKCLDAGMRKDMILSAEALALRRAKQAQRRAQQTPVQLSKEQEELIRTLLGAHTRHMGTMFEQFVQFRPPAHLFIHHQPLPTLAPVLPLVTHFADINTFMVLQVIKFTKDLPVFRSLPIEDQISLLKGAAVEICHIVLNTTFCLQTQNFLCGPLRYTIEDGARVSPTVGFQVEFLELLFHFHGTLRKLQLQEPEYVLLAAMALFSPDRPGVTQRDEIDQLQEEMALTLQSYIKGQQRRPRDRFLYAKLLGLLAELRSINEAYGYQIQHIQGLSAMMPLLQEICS
Sequence of Luciferin 4-monooxygenase (Photinus pyralis) (P08659 whole entry, looked up): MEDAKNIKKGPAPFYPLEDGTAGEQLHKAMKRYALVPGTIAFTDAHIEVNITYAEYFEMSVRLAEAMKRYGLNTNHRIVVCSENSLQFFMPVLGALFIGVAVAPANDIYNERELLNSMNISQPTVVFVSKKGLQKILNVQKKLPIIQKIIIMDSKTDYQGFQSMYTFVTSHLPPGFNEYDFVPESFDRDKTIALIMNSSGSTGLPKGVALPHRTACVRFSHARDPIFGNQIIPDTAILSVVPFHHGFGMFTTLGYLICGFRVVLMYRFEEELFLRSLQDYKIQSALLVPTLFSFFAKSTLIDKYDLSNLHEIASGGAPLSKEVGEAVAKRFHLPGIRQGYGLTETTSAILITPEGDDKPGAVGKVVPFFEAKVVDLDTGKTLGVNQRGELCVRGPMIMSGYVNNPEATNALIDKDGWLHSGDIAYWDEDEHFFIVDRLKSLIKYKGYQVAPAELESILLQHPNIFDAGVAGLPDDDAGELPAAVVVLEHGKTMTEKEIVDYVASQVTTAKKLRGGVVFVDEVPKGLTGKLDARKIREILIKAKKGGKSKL

For `CN(C)C(=O)Nc1ccc(Cl)cc1`, the Potency entry in [1], in [2], in assay [3], in assay [4], in assay [5] and in [6] was “inactive” throughout. Further, the Potency result in assay [7] and in assay [8] was “inactive” each time.
As for `O=P(O)(O)CCCl`, the Potency result in assay [1], in assay [2], in assay [3], in assay [4], in assay [5] and in assay [6] was “inactive” each time. The Potency result in assay [7] and in [8] was “inactive” throughout.
For `Cc1ccc(OP(=O)(Oc2ccc(C)cc2)Oc2ccc(C)cc2)cc1`, the Potency entry in assay [1], in [2], in assay [3], in [4], in assay [7] and in assay [9] was “inactive” throughout. Also, the Potency result in assay [10] was “inactive”. Besides, in assay [8], the Potency is 12.2 µM (active) and 30.6 µM (active).
On to `COc1ccc(C(CN(C)C)C2(O)CCCCC2)cc1` (stereo not given), for which the Potency entry in [1], in assay [2], in assay [3], in assay [4], in assay [7] and in [8] was “inactive” in each case.
As to `O=C(Nc1ccc(Br)cc1)c1cc(Br)cc(Br)c1O`, the Potency result in assay [1] was “inactive and 19.3 µM (active) and 10.6 µM (active)”; in assay [2], 3.98 µM (active) and 5.03 µM (active) and 6.92 µM (active); in [3], 27.2 µM (active) and 16.8 µM (active); in [7] it was “inactive and 21.1 µM (active)”; in [9], 13.6 µM (active) and 13.7 µM (active) and inactive. Moreover, the Potency entry in [10] and in [8] was “inactive” in each case.
As for `O=C(CCl)c1ccccc1`, the Potency entry in assay [1], in assay [2], in [3], in assay [4] and in assay [7] was “inactive” throughout. For the same compound, the Potency in assay [8] is 69.6 µM (active).
Take `CCc1cccc(CC)c1N(COC)C(=O)CCl`: the Potency result in assay [2], in [3], in assay [4], in assay [5], in assay [7] and in assay [8] was “inactive” throughout. Further, in assay [6], the Potency was 18.7 µM (active) and 19.3 µM (active).
For `C[C@]12CCC(=O)C[C@@H]1CC[C@@H]1[C@@H]2CC[C@]2(C)[C@@H](O)CC[C@@H]12`, the Potency in [1] is 48 µM (active) and inactive. In addition, the Potency entry in [3], in [4] and in [7] was “inactive” throughout.
In the case of `CC(C)NC(C)C`, the Potency result in assay [1], in [2], in [3], in assay [4], in assay [7] and in [8] was “inactive” in each case.
`COP(=S)(OC)Oc1ccc([N+](=O)[O-])cc1`: the Potency result in assay [3], in assay [4], in assay [5], in assay [6] and in assay [8] was “inactive” throughout.
Take `Cc1cc(C)cc(C)c1`: the Potency result in [1], in assay [2], in assay [3], in assay [4], in assay [7] and in assay [8] was “inactive” each time.
Turning to `N[C@@H](Cc1ccc(N(CCCl)CCCl)cc1)C(=O)O`, the Potency result in assay [1], in assay [3], in [4], in assay [7] and in assay [8] was “inactive” each time.
For `C#CCOS(=O)OC1CCCCC1Oc1ccc(C(C)(C)C)cc1` (stereo not given), the Potency in assay [1] was 4.33 µM (active); in assay [6], “inactive and 5.45 µM (active)”; in [9], 3.86 µM (active) and 3.06 µM (active); in assay [8], 12.2 µM (active) and 24.3 µM (active). The Potency entry in [5], in assay [7] and in assay [10] was “inactive” in each case.
In the case of `Oc1cc(Cl)ccc1Cl`, the Potency result in [1], in [2], in assay [3], in assay [4], in assay [7] and in [8] was “inactive” each time.
In the case of `Cc1ccc(N)c(N)c1`, the Potency in [2] was 15.9 µM (active) and 2.52 µM (active); in assay [6], 27.4 µM (active) and 24.3 µM (active). The Potency entry in [3], in assay [4], in [5], in [7] and in assay [8] was “inactive” each time.
As for `CCN(CC)C(=O)/C(Cl)=C(\C)OP(=O)(OC)OC`, the Potency entry in assay [1], in assay [2], in [3], in assay [4], in [7] and in assay [8] was “inactive” each time.
Consider `Oc1cc(Cl)c(Cl)cc1Cl`, for which the Potency entry in assay [1], in [2], in assay [3], in assay [4], in [7] and in assay [8] was “inactive” throughout.
Regarding `CCOCN(C(=O)CCl)c1c(C)cccc1CC`, the Potency result in assay [2], in [3], in assay [4], in [5], in assay [7] and in assay [10] was “inactive” each time. The Potency was 18.3 µM (active) and 15.4 µM (active) in assay [6]; 36.4 µM (active) and 13.7 µM (active) in [9]; 8.15 µM (active) and inactive in [8].
As to `CCCCCc1cc(O)cc(O)c1`, the Potency is 54.5 µM (active) in [1]; 63.6 µM (active) and 39.9 µM (active) in [2]; 54.5 µM (active) in assay [6]; “inactive and 48.6 µM (active)” in assay [7]. Further, the Potency result in assay [3], in assay [5] and in assay [8] was “inactive” in each case.
Regarding `CCN(N=O)C(N)=O`, the Potency result in assay [1], in [2], in [3], in assay [4], in [7] and in [8] was “inactive” each time.
